This is a sample that favours compounds with a hit; in the whole collection about 18% have one here.
RORgamma inh = inhibitors of mouse ROR gamma transcriptional activity; P51450; Drosophila S2 Gal4-RORgamma UAS-luciferase reporter, 20 h; Potency, µM (series often up to 53.6 µM), inactives show top-dose activity change, negative = inhibition, most hits filed as inhibitors; 5.4% of 310,000 active; also: potency is read from the fitted curve at half-maximal effect; nearly all actives have a fitted effect of over 60% in size
Target sequence (P51450 whole entry, looked up, the tested form may be a part): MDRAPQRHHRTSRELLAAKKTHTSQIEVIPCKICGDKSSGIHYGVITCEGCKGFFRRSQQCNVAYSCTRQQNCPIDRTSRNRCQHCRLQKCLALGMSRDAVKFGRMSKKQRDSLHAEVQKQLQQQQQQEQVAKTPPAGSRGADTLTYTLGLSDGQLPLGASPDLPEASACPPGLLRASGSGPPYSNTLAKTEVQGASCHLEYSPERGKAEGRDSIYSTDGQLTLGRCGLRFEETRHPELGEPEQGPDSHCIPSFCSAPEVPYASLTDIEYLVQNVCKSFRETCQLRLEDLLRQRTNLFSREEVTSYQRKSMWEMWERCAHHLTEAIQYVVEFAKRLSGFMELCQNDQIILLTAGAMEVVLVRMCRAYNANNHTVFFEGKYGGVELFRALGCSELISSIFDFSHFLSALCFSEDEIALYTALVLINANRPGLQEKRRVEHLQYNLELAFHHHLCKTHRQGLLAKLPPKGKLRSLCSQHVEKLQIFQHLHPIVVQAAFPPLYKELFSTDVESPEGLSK
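Compounds are pin-transferred onto Drosophila Schneider cells expressing a copper-inducible Gal4–ROR gamma transactivation domain fusion. After 1 hr, copper sulfate is added to 700 uM final; luciferase is read 20 hr later.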
TDP1 cell CPT = growth inhibition of DT40 Tdp1-/-;hTDP1 cells with camptothecin (screen for TDP1 inhibitors) | chicken DT40 Tdp1-/-;hTDP1 cells + 20 nM CPT, ATP luminescence, 48 h | Potency, µM (titrated, usually from 46.2 µM), for inactives: at the highest dose activity change, negative = growth inhibition, actives largely listed as inhibitors | 12% of 420,000 active | AID 686979; also: potency is read from the fitted curve at half-maximal effect; nearly all actives have a fitted effect of over 55% in size
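Chicken DT40 Tdp1-/- cells complemented with human TDP1, 400 cells/well, exposed to compounds plus 20 nM camptothecin for at least 48 h at 37 C; viability read as ATP content by CellTiter-Glo luminescence.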
LDHA inh = LDHA (human) enzyme inhibition; P00338; purified LDHA, NADH/diaphorase-resazurin fluorescence; stronger effect = lower value; activity change, % (values are at about 110 or 230 µM); 0.15% of 480,000 active; AID 1347041; in the data active = activity change below about -30%; inconclusive = mostly about -25% to -30%;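 also: plate controls were DMSO wells for no effect and wells without enzyme for full effect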
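Enzyme activity of human lactate dehydrogenase 5 (2 nM; 0.06 mM NADH, 0.2 mM pyruvate, 5 min, RT) is measured via a resazurin/diaphorase fluorescence readout of residual NADH.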
TDP1 cell noCPT = qHTS for Inhibitors of human tyrosyl-DNA phosphodiesterase 1 (TDP1): qHTS in cells in absence of CPT; 15% of 420,000 active; Potency, µM (top dose mostly 46.2 µM), without a hit: at the highest dose activity change, negative = growth inhibition, actives largely listed as inhibitors; DT40 Tdp1-/- hTDP1 cells, no CPT, ATP luminescence, 48 h; AID 686978, 2013; also: potency is read from the fitted curve at half-maximal effect; nearly all actives have a fitted effect of over 55% in size
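No-CPT arm: Tdp1-/-;hTDP1 DT40 cells (400/well) plus compounds, incubated ≥48 hr at 37 °C. Readout CellTiter-Glo luminescence.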
IL1B secr inh = inflammasome signaling inhibition, IL-1 beta readout | THP-1 LPS/ATP IL-1B secretion, AlphaLISA, 16 h; stronger effect = lower value | activity change, % at 57.5 µM | 4.7% of 360,000 active; in the data active = activity change below about -50%; inconclusive = mostly about -30% to -49%
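Secreted IL-1B measured by AlphaLISA bead assay after 16 h compound exposure of THP-1 cells; compounds (final up to 57.5 uM) added 1 h before LPS (250 ng/mL) and ATP (1.25 mM) stimulation; lower signal means less secretion.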
VP16 counter = inhibits Gal4-VP16 luciferase reporter, ROR gamma counter-screen; Potency, µM (doses to about 53.6 µM), for the others: at the highest dose activity, negative = inhibition, usual class: inhibitors; Drosophila S2 Gal4-VP16 UAS-luciferase, luminescence, 20 h; AID 2546; 3.5% of 310,000 active;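 also: Gal4-VP16 expression switched on by copper sulfate through the metallothionein promoter; potency is read from the fitted curve at half-maximal effect; nearly all actives have a fitted effect of over 50% in size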
* hit, by the source's call; ? = inconclusive; . = no result shown; [ ] = remark or other dose. Unless noted, calls follow the shape of the dose curve; as a rule, active = well fitted curve in the direction sought with a large enough effect; inconclusive = small, poorly fitted or top-dose-only effect, or another doubt; inactive = no such curve, though single readings can be large; an effect the other way counts as inactive or inconclusive. Unless noted, % is scaled to controls: 0 for no effect and ±100 for the full control effect.

SMILES	RORgamma inh	TDP1 cell CPT	LDHA inh	TDP1 cell noCPT	IL1B secr inh	VP16 counter
CC1(C)Cc2c(C#N)c(NCCN3CCOCC3)nc(-c3ccco3)c2CO1	0.4%	-12.8%	1.7	?	-6.5	-7.7%
CCOC(=O)C1=C(C)NC(=S)N(C(C)=O)C1c1ccc(Cl)cc1 (stereo not drawn)	7.94µM*	16.4µM*	0.0	-13.5%	-14.5	17.8µM*
Cc1cccc(Oc2cc(N)cc([N+](=O)[O-])c2)c1	2.3%	?	-1.7	-26.9%	-4.4	-4.3%
CC(=O)Nc1ccccc1OCC(=O)NC(C)C	.	.	-1.6	.	.	.
CCCn1c(SCC(=O)NC2CCCCC2)nnc1-c1ccncc1	4.9%	29.1µM*	1.3	-78.0%	30.0	-5.8%
Cc1ccc(C(=O)CSC#N)o1	.	.	9.4	.	.	.
N[C@H](CSC(c1ccccc1)(c1ccccc1)c1ccccc1)C(=O)O	9.4%	.	.	.	.	3.6%
COc1ccc2nc(Nc3nc(CSc4nc5ccccc5[nH]4)cc(=O)[nH]3)nc(C)c2c1	5.62µM*	4.61µM*	0.9	4.11µM*	-95.1*	5.01µM*
Cc1ccc(C)c(NNC(=O)C(=O)NNc2cc(C)ccc2C)c1	-4.5%	0.5%	-2.4	-1.0%	9.1	-1.1%
CC(C)(C)C(=O)N1CCN(c2ccc([N+](=O)[O-])cc2Cl)CC1	.	?	-3.4	?	-9.0	.
O=C(CCC(=O)c1ccc2c(c1)OCCCO2)NC1CCCCCC1	.	.	1.6	.	.	.
COc1cc(CN2CCCC(C(=O)c3ccc(C(C)(C)C)cc3)C2)cc(OC)c1O (stereo not drawn)	14.8%	?	6.0	?	-79.1*	-3.4%
O=c1cc(/C=C/c2cccs2)[nH]c2ccccc12	33.5%	2.59µM*	-0.5	2.06µM*	0.0	1.7%
COc1cccc(C=Nc2ccc(N3CCOCC3)cc2)c1O	-36.5%	7.7%	24.0	?	19.3	-2.4%
O=C(c1ccc(S(=O)(=O)Nc2ccccc2F)cc1)N1CCN(c2ccccn2)CC1	.	?	-5.8	?	24.5	.
O=C(/C=C/NNC(=O)c1ccc(Br)cc1)c1ccccc1	?	2.91µM*	-0.5	4.11µM*	8.0	-1.0%
O=C(c1cc2c(s1)CCCCC2)N1CCN(c2nccs2)CC1	.	.	1.3	.	.	.
COc1ccc(-c2noc(CN(C(=O)Nc3cccc4ccccc34)C(C)C)n2)cc1	.	.	-6.8	.	.	.
CCCCCCCCc1nc(SC(C)C(=O)O)n[nH]1 (stereo not drawn)	-1.9%	1.8%	-1.9	3.0%	20.8	-1.7%
CCCCc1nc2ccccc2n2c(-c3ccc(C)cc3)c3c(=O)n(C)c(=O)n(C)c3c12	.	?	-1.3	11.6µM*	.	.
CC(C)Oc1ccc(CCc2nnc(SC(C)C(=O)O)n2-c2ccccc2)cc1 (stereo not drawn)	-17.5%	2.9%	-3.8	-5.1%	15.0	-8.0%
COC(=O)C1=C(C)N(C)C(=S)NC1c1ccc(Cl)cc1 (stereo not drawn)	7.94µM*	-2.4%	-1.1	-8.1%	0.0	11.2µM*
Cc1oc(-c2cccc(Cl)c2)nc1CN1CCCC(C(=O)NC(C)c2ccc3c(c2)OCCO3)C1 (stereo not drawn)	-4.9%	20.6µM*	3.8	11.6µM*	?	-17.1%
CC1=NN(c2ccccc2)C(=O)/C1=C\c1ccc(Oc2ccc([N+](=O)[O-])cc2[N+](=O)[O-])cc1	-38.5%	?	9.9	?	-29.2	?
CC(C)C[C@H](NC(=O)c1[nH]cnc1C(=O)Nc1ccc(CNC(=O)OC(C)(C)C)cc1)C(=O)OCc1ccccc1	5.62µM*	?	-0.3	14.6µM*	-1.7	?
SMILES	RORgamma inh	TDP1 cell CPT	LDHA inh	TDP1 cell noCPT	IL1B secr inh	VP16 counter
COc1ccc(C(=O)C2CCCN(Cc3cc(Cl)ccc3O)C2)c(OC)c1 (stereo not drawn)	?	?	-1.7	?	-65.4*	-13.0%
CCn1c(=NC(=O)c2cccc(N3C(=O)CCC3=O)c2)sc2c(C)ccc(OC)c21	23.8%	18.4µM*	-5.5	-75.7%	-27.3	-0.6%
O=c1cc(CN2CCCC2)c2c(ccc3ccccc32)o1	.	-3.1%	-9.5	-4.5%	8.4	.
COc1cc(NC(=O)CN(c2ccc(C)cc2)S(=O)(=O)c2cccc3nonc23)cc(OC)c1	.	?	0.3	18.4µM*	.	.
Cc1cc(C)cc(NC(=O)N2CCC(NC(=O)c3ccccc3C)CC2)c1	0.5%	-2.5%	-4.3	-19.4%	7.2	-11.5%
COc1ccc(-n2nc(C(=O)N3CCN(c4cccc(C)c4C)CC3)c3c4ccccc4n(C)c3c2=O)cc1	.	-17.4%	-3.9	-8.8%	.	.
NC(=O)C(NC(=O)c1cc(-c2ccccc2)n[nH]1)c1ccccc1 (stereo not drawn)	.	.	6.5	.	.	.
COc1cc2ncnc(NCc3cc(F)ccc3F)c2cc1OC	-1.1%	-11.0%	-0.5	?	-14.5	-3.6%
Cc1nc2c3c(C)c(C)n(Cc4cccnc4)c3ncn2n1	.	.	11.0	.	.	.
O=c1[nH]c2cc3c(cc2c(=O)n1CCc1nc(-c2ccccc2)no1)OCO3	.	.	-2.6	.	.	.
c1ccc(SCc2nc(-c3ccncc3)no2)cc1	?	-17.4%	-6.2	-28.8%	?	11.2µM*
CCN1CCc2c(OCC(=O)N3N=C(c4cccs4)CC3c3ccc(F)cc3)cccc2C1=O (stereo not drawn)	17.0%	20.6µM*	-0.1	18.4µM*	-57.3*	-11.8%
Cc1ccc(Cl)cc1N1CCN(C(=O)c2ccccc2SCC(=O)N2CCCC2)CC1	.	20.6µM*	-2.0	8.2µM*	-1.5	.
Cc1ccccc1NS(=O)(=O)c1ccc(C(=O)N2CCCCCC2)cc1	.	?	-3.9	?	2.3	.
CNc1ncnc2c1ncn2[C@@H]1O[C@H](CO)[C@@H](O)[C@H]1O	.	?	-4.0	-22.6%	54.6	.
CCCCCOc1ccc(NC(=O)C(=O)NCC2CCCN2CC)cc1 (stereo not drawn)	-10.6%	16.4µM*	-3.8	?	-7.2	-3.7%
CCn1c(-c2cc(-c3cccc(OC)c3)nc3ccccc23)n[nH]c1=S	5.01µM*	?	-4.8	?	-6.4	?
CCc1ccc(-c2cc(C(=O)N/N=C/c3ccccn3)[nH]n2)cc1	12.6µM*	?	-4.6	?	67.0	?
CCCNC(=O)COC(=O)Cc1nn(C)c(=O)c2ccccc12	.	.	-0.4	.	.	.
CCOC(=O)c1cnc2c(C(F)(F)F)cccc2c1Nc1cccc(C(=O)OC)c1	.	?	-5.3	14.6µM*	.	.
Cc1cccc(C(=O)N2CCN(c3ncnc4c3cnn4-c3ccccc3)CC2)c1	?	?	-2.9	?	-56.6*	-15.9%
O=C1CC(c2ccc(F)cc2)c2cc(Br)c3ccccc3c2N1 (stereo not drawn)	.	.	-8.2	.	.	.

Assay outcomes deposited in PubChem BioAssay by National Center for Advancing Translational Sciences (NCATS).
